We go through 98 compounds from PubChem BioAssay AID777 (Sanford-Burnham Center for Chemical Genomics, 2007).

Molecules are shown by their SMILES. The whole screen tested about 96,000 compounds, of which about 19,000 (20%) were called active. Not all results are given here. A number with no mark means an inactive call.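 Rule for the calls: active = blocking of liver enzyme CYP2C9 beyond about 50% at 5 µM (limit read from the data); inactive = the rest.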

The target of the test is Cytochrome P450 2C9 (Homo sapiens) (UniProt P11712). The test is described as follows: blockers of cytochrome P450 2C9 activity – biochemical, luminescence, ADME assay, primary screen (AID 777). The following applies: CYP2C9 Supersomes, luciferin-H conversion, at 5 µM, stronger effect = higher value.
Sequence of Cytochrome P450 2C9 (Homo sapiens) (P11712 whole entry, looked up): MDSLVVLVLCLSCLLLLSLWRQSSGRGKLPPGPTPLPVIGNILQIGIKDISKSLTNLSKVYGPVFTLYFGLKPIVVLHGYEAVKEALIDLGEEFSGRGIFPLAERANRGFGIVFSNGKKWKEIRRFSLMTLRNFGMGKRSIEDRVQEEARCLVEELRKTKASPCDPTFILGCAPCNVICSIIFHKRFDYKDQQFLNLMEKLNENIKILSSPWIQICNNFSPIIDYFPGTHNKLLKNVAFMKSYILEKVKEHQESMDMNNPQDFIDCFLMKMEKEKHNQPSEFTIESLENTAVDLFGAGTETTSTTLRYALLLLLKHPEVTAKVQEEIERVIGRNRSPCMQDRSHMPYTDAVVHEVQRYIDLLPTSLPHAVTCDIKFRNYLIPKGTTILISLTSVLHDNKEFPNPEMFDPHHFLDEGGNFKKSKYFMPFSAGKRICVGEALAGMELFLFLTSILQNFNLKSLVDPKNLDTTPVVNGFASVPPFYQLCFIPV
With `COc1cc(C2C(C(=O)OCCC#N)=C(C)NC3=C2S(=O)(=O)c2ccccc23)cc(OC)c1OC` (stereo not drawn), the inhibition (as a rule, the change of the read-out against control, counted positive when it falls) is 50.9% (active).

`Cc1ccc(-c2csc(NC(=O)Cc3cccs3)n2)cc1C`: the inhibition is 26.9%.

For the compound `COC(=O)c1nc(NC(=O)c2ccccc2)n[nH]1`, the inhibition is 0.3%.

On to `CCOC(=O)c1ccccc1NC(=O)CC1Nc2ccccc2NC1=O` (stereo not drawn), for which the inhibition is 29.5%.

Turning to `Cc1cc(C)n(C(=O)c2ccc(S(=O)(=O)N3CCCC3)cc2)n1`, the inhibition was 86.9% (active).

For the compound `COC(=O)Cn1c2ccc(C)cc2c2nc(C)sc21`, the inhibition is 22.4%.

Take `CCOc1cc(CNCCN(C)C)c(Cl)cc1OCC(=O)NCCc1ccccc1`: the inhibition is 22.3%.

On to `CCC1(C)N(O)C(C)(C)C(c2ccc(OC)cc2)=[N+]1[O-]` (stereo not drawn), for which the inhibition is 0.3%.

With `Cc1ccc(S(=O)(=O)N2CCC(C(=O)N[C@@H](C)C(=O)NCc3ccccc3)CC2)cc1`, the inhibition was -9.2%.

`COc1cc(NS(=O)(=O)c2ccc(N=Cc3c(C)[nH]n(-c4ccccc4)c3=O)cc2)nc(OC)n1`: the inhibition is -9.3%.

`Cc1cc2[nH]ncc2cc1NC(=S)NC(=O)c1ccccc1`: the inhibition was 97.8% (active).

Turning to `CCC(C)NC(=O)C1CCCN(C(=O)NC2CCCCC2)C1` (stereo not drawn), the inhibition was 19.9%.

Take `CCOc1ccccc1Oc1cn[nH]c1-c1ccc(OC)cc1O`: the inhibition was 98.2% (active).

`CSc1nc(C)nc2c1c(=O)n(C)c(=O)n2C`: the inhibition is -6.6%.

On to `COc1ccc(CNC2CCCCC2)cc1`, for which the inhibition was 2.3%.

On to `O=C(/C=C/c1ccccc1)c1ccoc1`, for which the inhibition is 15.1%.

Regarding `COC(=O)C1=C(N)Oc2cc(C)oc(=O)c2C1c1cccnc1` (stereo not drawn), the inhibition is 37.9%.

On to `COc1cccc(N(CC(=O)NCCSc2ccccn2)S(C)(=O)=O)c1`, for which the inhibition is 38.4%.

Turning to `Cc1ccccc1CN1CCN(CC(=O)NCc2ccccn2)C1=O`, the inhibition is -9.3%.

Take `COc1ccc(Cn2nnc3c(=O)[nH]c(C4CCN(C(=O)c5ccccc5Cl)CC4)nc32)cc1`: the inhibition is 79.7% (active).

Take `CC(=O)c1sc(NC(=O)c2ccc(C)cc2)nc1C`: the inhibition was 6.9%.

Take `O=C(Oc1ccc(-c2nc(-c3ccccn3)no2)cc1)c1ccccc1`: the inhibition is 87.2% (active).

`CCCOc1ccccc1-c1nc(SCCC(=O)O)n[nH]1`: the inhibition is -1.3%.

For `COCc1cc(C)nc(Nc2cc(C)ccc2C)c1C#N`, the inhibition is 15.6%.

In the case of `COc1ccc(CCN(Cc2cc3cccc(C)c3[nH]c2=O)C(=O)N2CCCC2)cc1OC`, the inhibition is 32.5%.

Turning to `CC1(C)CC(=O)C(C=NCc2cccnc2)=C(O)C1`, the inhibition was -14.4%.

With `COC(=O)[C@H](C(C)C)n1c(C)c(C(C)=O)c(C(C)=O)c1C`, the inhibition is 7%.

As to `CC(CCc1ccccc1)NC(=O)c1ccc(Br)o1` (stereo not drawn), the inhibition is 18.7%.

As for `CCCCCN1CC(O)=C(c2nc(-c3ccc(Cl)cc3)cs2)C1=N`, the inhibition is 62.1% (active).

With `COCCCN1C(=O)C(=O)/C(=C(/O)c2ccc3c(c2)CC(C)O3)C1c1cccnc1` (stereo not drawn), the inhibition is -1%.

Consider `CC1CCCN(c2ccc(C(=O)NCCc3ccccc3)cn2)C1` (stereo not drawn), for which the inhibition is 80.7% (active).

Turning to `Fc1ccccc1/C=C1\CCCC2=C1Nc1ncnn1C2c1ccccc1F` (stereo not drawn), the inhibition was 43.9%.

For the compound `Cc1cc(=O)oc2cc(NC(=O)C3CC(=O)N(Cc4ccccc4)C3)ccc12` (stereo not drawn), the inhibition is 10.4%.

Take `N#C/C=C\Oc1ccc(Cl)cc1N`: the inhibition is -10.4%.

For the compound `CCc1c(C)nc2ncnn2c1N1CCC(C(=O)NCc2ccc3c(c2)OCO3)CC1`, the inhibition was 12.9%.

Consider `O=C(Nc1ccc2c(c1)OCCO2)c1cnccn1`, for which the inhibition was 4.9%.

In the case of `CCC(CC)C(=O)Nc1cccc(C(=O)N2CCCC2)c1`, the inhibition is 12.7%.

As to `CC(N)C12CC3CC(CC(O)(C3)C1)C2` (stereo not drawn), the inhibition is -4%.

As for `CC(=O)c1cccc(NC(=O)N2CCCC2C(=O)NCCC(C)C)c1` (stereo not drawn), the inhibition was 9.2%.

For the compound `CCc1nnc(NC(=O)c2ccc(S(=O)(=O)NC3CCCCC3)cc2)s1`, the inhibition is 20.2%.

As to `O=C(O)CCC(=O)NCc1ccc(C(=O)O)cc1`, the inhibition was 6.1%.

Turning to `CC(C)(C)NC(=O)CN(Cc1cccs1)C(=O)CNS(=O)(=O)c1ccccc1`, the inhibition is 26.8%.

Consider `O=C(CN1CCN(S(=O)(=O)c2ccc3ccccc3c2)CC1)NC(=O)NC1CCCCC1`, for which the inhibition was -18.3%.

Regarding `COc1ccc(C2C(C#N)=C(N)Oc3cc(N)ccc32)cc1OC` (stereo not drawn), the inhibition is 85.7% (active).

For the compound `Cc1ccccc1NC(=O)c1ccccc1NS(=O)(=O)c1cccc2cccnc12`, the inhibition is 45.1%.

On to `O=C1c2ccccc2C(=O)N1Cc1cc(-c2ccccc2Cl)no1`, for which the inhibition was -135%.

On to `CCOC(=O)c1sc(NC(=O)CSc2nc(C)cc(C(F)(F)F)n2)c(C#N)c1C`, for which the inhibition was 24.8%.

Turning to `Clc1ccc(-c2cc(COc3ccccc3)no2)cc1Cl`, the inhibition is -0.8%.

With `CC(=O)c1c(C)[nH]c(C(=O)NCc2ccc(C)cc2)c1C`, the inhibition was 49.2%.

For `Nc1c(-c2ccc(F)cc2)cnc2ncnn12`, the inhibition is -25.1%.

In the case of `Cc1cccc(NC(=O)CSc2nnc(-c3ccco3)o2)c1`, the inhibition is 29.1%.

Regarding `O=C(CSCc1ccccc1)N1CCc2ccccc21`, the inhibition is -12.4%.

Regarding `O=S(=O)(NCc1cccnc1)c1ccc(Cl)nc1`, the inhibition is 6.6%.

For `Cc1cc(O)ccc1-c1cnc2ccccc2n1`, the inhibition is -7.4%.

Regarding `COc1ccc(OCC(=O)OCC(=O)Nc2ccc(S(=O)(=O)N3CCCCC3)cc2)cc1`, the inhibition is 63.1% (active).

With `c1ccc(-c2oc3ncnc(N4CCOCC4)c3c2-c2ccccc2)cc1`, the inhibition was 18.1%.

Consider `CCOc1ccccc1C(=O)NCCCn1ccnc1`, for which the inhibition is 65.1% (active).

As to `CCCNC(=O)CN(Cc1ccccc1F)S(=O)(=O)c1ccc(C)cc1`, the inhibition was 74.3% (active).

`COc1ccc(OC)c2c1sc(=NC(=O)CN1C(=O)CCC1=O)n2C`: the inhibition is 2.3%.

As for `O=C(OCc1cc2ccccc2[nH]c1=O)c1cccnc1`, the inhibition was 12.7%.

With `Cc1ccccc1-n1nnc2c(=O)oc3ccccc3c21`, the inhibition is 5.8%.

For the compound `O=C(COc1ccccc1F)NC1CC1`, the inhibition is -15.2%.

For the compound `COc1ccc(C)cc1NC(=O)CCS(=O)(=O)c1cccc2nonc12`, the inhibition is 34.9%.

For `CCCSC1=C(C#N)C(c2ccccc2C)C(C(=O)OC)C(=O)N1` (stereo not drawn), the inhibition was 33.7%.

For `COc1ccc(Cl)cc1S(=O)(=O)N1CCN(CC(=O)C(C)(C)C)CC1`, the inhibition is -142%.

Regarding `Cc1ccc(-c2cc(C(=O)N/N=C/C=C/c3ccco3)c3ccccc3n2)cc1C`, the inhibition is 34%.

Regarding `COc1cc(C(=O)N(Cc2ccc(N(C)C)cc2)C2CCS(=O)(=O)C2)cc(OC)c1OC` (stereo not drawn), the inhibition is 5.2%.

For `Cc1nnc(NC(=O)Nc2ccc(Cl)c(Cl)c2)s1`, the inhibition is 48.4%.

As to `Cc1ccc(C(=O)COc2cccc(NC(=O)c3ccco3)c2)cc1`, the inhibition is 32.1%.

Turning to `Cc1c(NC(=O)c2cc(-c3ccc(Cl)s3)nc3ccccc23)c(=O)n(-c2ccccc2)n1C`, the inhibition is 29.3%.

Take `Cc1ccc(-n2c(SCC(=O)Nc3ccc4c(c3)OCO4)nnc2-c2ccoc2C)cc1`: the inhibition is -13.4%.

Consider `CCOC(=O)c1ccc(COC(=O)CCc2nc(-c3ccccc3)c(-c3ccccc3)o2)cc1`, for which the inhibition was 85.6% (active).

As to `CSCCC(NC(N)=O)C(=O)N(C)CC(=O)Nc1ccc(C)cc1` (stereo not drawn), the inhibition is -21.5%.

For the compound `COc1ccc(NC(=O)COC(=O)Cn2c(C)nc3ccccc32)cc1OC`, the inhibition was -9.8%.

As to `COc1ccc(/C=C(/NC(=O)c2ccc(C)cc2)c2nc3ccccc3[nH]2)cc1OC`, the inhibition was 69.5% (active).

Consider `O=C(Nc1ccc2c(c1)OCCO2)C1CCCN(c2ncccn2)C1` (stereo not drawn), for which the inhibition was -3.8%.

Turning to `CCOC(=O)c1cnc(-c2ccccc2)nc1Oc1ccc(C)cc1`, the inhibition is 65.7% (active).

As to `CCCCNC(=O)CSc1nc2ccc(NC(=O)CSc3nnc(COc4ccccc4C)n3C)cc2s1`, the inhibition was 75.1% (active).

As for `Cc1ccc2cc(CCNC(=O)c3ccc4c(c3)OCO4)c(=O)[nH]c2c1`, the inhibition is 31.9%.

In the case of `COc1ccc2[nH]c(=O)c(CN(CC3CCCO3)C(=O)Nc3ccccc3)cc2c1` (stereo not drawn), the inhibition is 19.4%.

For the compound `O=C(NCCCn1ccnc1)Nc1ccc(Cl)cc1Cl`, the inhibition is 97.7% (active).

For `COc1ccc(N2CCN(CCNC(=O)CCN3C(=O)COc4ccccc43)CC2)cc1`, the inhibition was -2.8%.

Consider `Fc1ccc(N2CCN(Cc3cnc(Oc4ccc(Br)cc4)s3)CC2)cc1`, for which the inhibition was 19.7%.

For the compound `CCOC(=O)C1CCN(C(=O)C2CCN(S(=O)(=O)CC)CC2)CC1`, the inhibition is -14.3%.

As to `CN(CC(=O)NC1CCCCC1)S(=O)(=O)c1ccc(Br)s1`, the inhibition is -17.7%.

Turning to `O=C(c1cc(-c2ccccc2O)on1)N1CCCC1`, the inhibition was -51.3%.

As to `CCOC(=O)N1CCC(NC(=O)CN2C(=O)COc3ccc(C(C)(C)C)cc32)CC1`, the inhibition is 10.3%.

`CCOC(=O)c1[nH]c2c(c1C)C(=O)CC(c1ccc(N(C)C)cc1)C2` (stereo not drawn): the inhibition is 36.2%.

Turning to `COc1cc(C2C(C(=O)c3ccc(C)o3)=C(O)C(=O)N2CCc2ccccc2)ccc1O` (stereo not drawn), the inhibition is 5.2%.

Regarding `Cc1c(NC(=O)C(C)OC(=O)c2cc3c4ccccc4n(C)c3s2)c(=O)n(-c2ccccc2)n1C` (stereo not drawn), the inhibition was -4.5%.

Take `c1csc(-c2nc(-c3ccncc3)no2)c1`: the inhibition is 11.1%.

`O=C(CC1Oc2ccccc2NC1=O)NCCCN1CCN(Cc2ccccc2)CC1` (stereo not drawn): the inhibition is -28.8%.

Take `Cc1ccc(-n2c(SCC(=O)NCc3ccc4c(c3)OCO4)nnc2-c2cccnc2)c(C)c1`: the inhibition was 62.7% (active).

Take `Cc1ccc(N(C(=O)CC2NC(=O)NC2=O)C2(C(=O)NC3CCCC3)CCCCC2)cc1` (stereo not drawn): the inhibition is 46.4%.

`c1ccc(-c2cn3cccnc3n2)cc1`: the inhibition was -1.3%.

For the compound `Clc1ccc(-c2nnc(-c3ccccc3)nc2N2CCSCC2)cc1`, the inhibition is 59.2% (active).

With `N=C(N)SCc1cccc2ccccc12`, the inhibition was -24.4%.

Consider `C/C(=C\C(=O)c1ccc(Br)cc1)N1CCCCC1`, for which the inhibition was 2.1%.
